Bioassay records: PubChem, University of Pittsburgh Molecular Library Screening Center
HIV RNase H inh-1: inhibitors of HIV-1 reverse transcriptase RNase H; P04585; 1.9% of 65,000 active; AID 565; RT-RNase H RNA/DNA duplex cleavage, fluorescence; inhibition, % at 10 µM; in the data active = inhibition above about 50%
HIV RNase H inh-2: confirmation of HIV-1 reverse transcriptase RNase H inhibitors; shares compounds with HIV RNase H inh-1; inhibition, % at 10 µM; Recombinant RT RNase H, fluorescent RNA/DNA duplex cleavage; 39% of 1,000 active; in the data active = inhibition above about 48%; inconclusive = no clear call, values can overlap the other calls
Large screens that a line does not name were inactive (follow-up assays come after a bar, where shown). Shown is part of a subset that was picked to be rich in hits.

COc1ccc(N2C(=O)C3CCCN3C2c2ccccc2)cc1 (stereo not given)	none
CSc1nc(NCc2ccco2)c2c3c(sc2n1)CN(C)CC3	none
Cc1cc(C)n(-c2ccc(C(=O)OCC(=O)N(CC(C)C)C3CCS(=O)(=O)C3)cc2)n1 (stereo not given)	none
O=C(c1nc(-c2ccccc2)n(-c2ccccc2)n1)N1CCCCCC1	none
O=C(CN1C(=O)COc2ccccc21)N(Cc1cccnc1)Cc1ccccc1F	none
CCCCOc1ccc(NC(=O)c2cnc(C)cn2)cc1	none
COc1ccc(OC)c(CN2CCN(c3ccccc3OC)CC2)c1	none
CN1CCN(C2=C(Cl)C(=O)N(c3cccc(Cl)c3)C2=O)CC1	HIV RNase H inh-1 70 | HIV RNase H inh-2 inactive
Cc1sc2ncnc(Oc3ccc(-n4ccnc4)cc3)c2c1C	none
CC(C)(C)C(=O)NC1(C(F)(F)F)C(=O)Nc2c1c(=O)[nH]c(=O)n2Cc1ccco1 (stereo not given)	none
CCOc1ccc(C(=O)Nc2cc(C)c3c(=O)oc4ccccc4c3n2)cc1	HIV RNase H inh-1 65.4 | HIV RNase H inh-2 inactive
CCOc1ccc(-c2nnc3sc(COc4ccc(Cl)cc4)nn23)cc1	none
COc1ccc(Cc2nn3c(-c4ccccc4Br)nnc3s2)cc1	none
COc1ccccc1N1CCN(C(c2cc3cc(C)ccc3[nH]c2=O)c2nnnn2C2CCCC2)CC1 (stereo not given)	HIV RNase H inh-1 54 | HIV RNase H inh-2 inactive
CCOC(=O)c1c(NC(=O)c2noc3c2CCCC3)sc2c1CCCC2	none
Cc1ccccc1N1C(=O)C(Cl)=C(N2CCN(c3ccccc3)CC2)C1=O	none
C=CCn1c(=O)[nH]c2cc(C(=O)N3CCN(c4cc(C)ccc4C)CC3)ccc2c1=O	HIV RNase H inh-1 79.6 | HIV RNase H inh-2 inactive
CN(C(=O)COc1cc(=O)n(C)c2ccccc12)c1ccc(Br)cc1	none
CC(C)OC(=O)c1c(F)c(F)c(N2CCOCC2)c(F)c1F	none
CCCCCn1c(SCCCC)nc2c1c(=O)[nH]c(=O)n2C	HIV RNase H inh-1 71 | HIV RNase H inh-2 61
CCc1c(C)nc(Nc2nc(C)c3cc(OC)ccc3n2)[nH]c1=O	none
O=C(c1cc(Cl)ccc1Cl)N1CCOCC1	none
COc1cccc(NC(=O)CSc2nnc(-c3cccs3)n2C)c1	none
Cc1ccc(-c2nnn(CC(=O)Nc3ccc4nn(-c5ccccc5)nc4c3)n2)o1	HIV RNase H inh-1 76 | HIV RNase H inh-2 inconclusive
Cc1ccc(C2c3c(oc4ccccc4c3=O)C(=O)N2c2nnc(C)s2)o1 (stereo not given)	none
CSCCC(NC(=O)c1ccccc1)C(=O)NCc1ccco1 (stereo not given)	none
Cc1ccc(-c2nn3c(C)nnc3s2)cc1NC(=O)c1ccc(-c2cccc(Cl)c2)o1	none
CC1CCN(S(=O)(=O)c2ccc(NC(=O)CSc3nnnn3C)cc2)CC1	none
COc1ccc(C2SCC(=O)Nc3c2c(=O)[nH]n3C2CCCCCC2)cc1 (stereo not given)	none
CCOc1ccc(NC2c3ccccc3C(=O)N2Cc2ccco2)cc1 (stereo not given)	none
COCCN1C(=O)C(=O)/C(=C(/O)c2ccc(OCC(C)C)cc2)C1c1cccnc1 (stereo not given)	none
CCCCS(=O)(=O)NC1=NCN(Cc2ccco2)CN1	none
CCN(CC)S(=O)(=O)c1cc(Br)ccc1OC	none
CCCc1cc(=O)[nH]c(SCC(=O)NC(=O)c2ccccc2)n1	none
COC(=O)c1ccc(S(=O)(=O)NCCSc2nnc3c4ccccc4n(C)c3n2)cc1	none
Cc1cc(NC(=O)CSc2n[nH]c(CC(C)C)n2)no1	none
C=CCn1c(SCC(=O)NC(=O)NC2CCCC2)nnc1C1CCCCC1	none
Cc1cnc(C(=O)Nc2ccc3c(c2)CCC3)cn1	none
Cc1cc(NC(=O)c2ccc3c(c2)C(=O)N(C2CCCCC2)C3=O)no1	HIV RNase H inh-1 64.4 | HIV RNase H inh-2 inactive
Cc1sccc1C1C(C#N)=C(N)SC(N)=C1C#N	HIV RNase H inh-1 59.9 | HIV RNase H inh-2 inactive
O=C(CSc1nc2ccccc2c(=O)n1Cc1ccco1)NCc1ccco1	none
OCCN1CCN(CC(O)COc2ccc3ccccc3c2)CC1 (stereo not given)	none
CCCc1nnc(SCc2ccc(OC)cc2)n1N	none
Clc1ccc(-c2nnc3sc(-c4ccc(Br)o4)nn23)cc1	none
CCc1nnc(NC(=O)CSc2nnc(-c3ccco3)n2CC)s1	none
Cc1cccc(NC(=O)c2sc3nc(-c4ccccc4)cn3c2C)n1	none
CCc1ccc(NC(=O)CSc2nc3cc(C(=O)OC)ccc3c(=O)n2Cc2ccco2)cc1	HIV RNase H inh-1 59 | HIV RNase H inh-2 57
COc1ccc(NC(=O)CSc2nnc(-c3cccs3)n2-c2ccccc2)cc1	none
CSc1ccc(NC(=O)NCCCN2CCN(c3ccccc3F)CC2)cc1	HIV RNase H inh-1 53 | HIV RNase H inh-2 inactive
Clc1ccc(-c2nnc3sc(-c4ccccn4)nn23)cc1	none
CCCCCSc1nc2c(c(=O)[nH]c(=O)n2C)n1C	none
COc1ccc(OC)c(NS(=O)(=O)Cc2ccccc2)c1	HIV RNase H inh-1 77 | HIV RNase H inh-2 inconclusive
CCOC(=O)Nc1ccc2c(c1)N(C(=O)N(CC)CC)c1ccccc1CC2	none
CC(=O)Nc1nc2n(n1)C(c1ccccc1)C=C(c1ccccc1)N2 (stereo not given)	none
CC1(C)Cc2c(sc3nc(SCC#N)n(C4CCCCC4)c(=O)c23)CO1	none
O=C1c2ccccc2C(=O)N1SC1CCCCC1	HIV RNase H inh-1 80 | HIV RNase H inh-2 inactive
COC(=O)N1CCN(c2ccc(Cl)c(Cl)c2)CC1	none
CCCn1c2c(c(O)c(C(=O)Nc3nc(C)cs3)c1=O)CCCC2	none
COc1ccc(N2CCN(CCNC(=O)c3c(C)cc(=O)oc3C)CC2)cc1	none
Cc1ccccc1N1C(=O)C(Cl)=C(N2CCCCCC2)C1=O	none
CCC(=O)c1cn(CC(=O)NCc2cccnc2)c2ccccc12	none
CC1(C)C(c2ccccc2)=[N+]([O-])CN1O	none
O=C(NC1CCCCCCC1)c1ccco1	none
CS(=O)(=O)N(CC(=O)NCCC1=CCCCC1)c1ccc2c(c1)OCO2	none
COc1nc(-c2ccc(Cl)cc2)ccc1-c1noc(-c2ccncc2)n1	HIV RNase H inh-1 64 | HIV RNase H inh-2 inactive
CCOc1ccccc1N1CCN(C(=O)c2cc(C)oc2C)CC1	none
O=C(CCN1CCc2ccccc2C1)Nc1ccc(F)cc1	none
CCN(CC)CCCN1C(=O)C(O)=C(C(C)=O)C1c1ccc(OC)cc1OC (stereo not given)	none
Cc1cccc(C)c1OCC(=O)Nc1cccc(-c2nnc(-c3ccccc3)o2)c1	none
CCn1c2ccccc2c2nnc(SCN3C(=O)c4ccccc4C3=O)nc21	none
Cc1ccc(-n2c(N)c(C(=O)N3CCCCC3)sc2=S)cc1	HIV RNase H inh-1 95 | HIV RNase H inh-2 75
CCC(=O)Nc1sc2c(c1C(N)=O)CCC2	none
O=C(NC(=O)c1ccc(Cl)cc1)Nc1cc(N2CCCCC2)ncn1	HIV RNase H inh-1 75 | HIV RNase H inh-2 99
CC1=C(C#N)C(c2cn(-c3ccccc3)nc2-c2cccs2)C(C#N)=C(C)N1	none
Cc1nn2c(-c3cccc(NC(=O)CSc4nc5ccccc5o4)c3)nnc2c2ccccc12	HIV RNase H inh-1 88.5 | HIV RNase H inh-2 66.4
CCOC(=O)COn1c(=O)c(-c2ccc(OC)c(OC)c2)[n+]([O-])c2ccccc21	none
CCSc1ccccc1C(=O)NCc1ccc2c(c1)OCO2	none
Cc1ccc(-c2nc3ccccc3[nH]2)cc1NC(=O)c1ccco1	none
CN(C)CCNC(=O)COc1cccc(Cl)c1	none
